Drawing on PubChem BioAssay AID624126 (The Scripps Research Institute Molecular Screening Center, 2012), this text covers activation for 91 compounds.

About 1,400 (0.39%) of roughly 360,000 compounds were called active. The entries come from a sample that favours actives as a whole. A number with no mark means an inactive call.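 How the source made its calls: active means activation above its plate's cutoff, the mean activation of sample wells plus 3 SD; inactive means the rest.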

Muscarinic acetylcholine receptor M4 (Homo sapiens), sequence (P08173 whole entry, looked up): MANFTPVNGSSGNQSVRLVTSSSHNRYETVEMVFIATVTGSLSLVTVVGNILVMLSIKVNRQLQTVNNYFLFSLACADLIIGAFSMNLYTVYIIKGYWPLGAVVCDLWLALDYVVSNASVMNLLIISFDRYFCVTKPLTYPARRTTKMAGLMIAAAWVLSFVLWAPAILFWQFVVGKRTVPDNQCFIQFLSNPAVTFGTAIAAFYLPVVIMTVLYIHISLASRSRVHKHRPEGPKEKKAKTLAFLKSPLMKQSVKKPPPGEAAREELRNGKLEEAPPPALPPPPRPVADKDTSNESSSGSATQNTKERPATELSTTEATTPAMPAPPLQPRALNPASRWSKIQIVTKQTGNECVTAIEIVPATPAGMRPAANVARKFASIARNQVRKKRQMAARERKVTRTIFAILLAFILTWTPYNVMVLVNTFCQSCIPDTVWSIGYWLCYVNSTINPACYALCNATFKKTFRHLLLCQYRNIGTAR

This assay concerns the target Muscarinic acetylcholine receptor M4 (Homo sapiens) (UniProt P08173). Put plainly: CHRM4 PAMs potentiating acetylcholine calcium signal – CHO-K1 cells, Fluo-8 calcium fluorescence, primary screen (AID 624126). The settings on record: CHO-K1 hM4/Gqi5, Fluo-8 calcium fluorescence, ACh EC20; at 3 µM; hits give high values; 0% = ACh EC20, 100% = maximal ACh.
Consider `COc1cccc(NC(=O)C2CCCN(c3ncnc4c3nc3n4CCCCC3)C2)c1` (stereo unspecified), for which the activation was -6.71%.

With `CCc1ccc(NC(=O)C(C)OC(=O)/C=C/c2cccc([N+](=O)[O-])c2)cc1` (stereo unspecified), the activation is 30.3% (active).

With `CCc1noc(C)c1C(=O)N1CCCC(N2CCN(c3ccc(F)cc3)CC2)C1` (stereo unspecified), the activation was 20% (active).

In the case of `CC1COc2ccccc2N1C(=O)c1cccnc1Cl` (stereo unspecified), the activation was -13.4%.

`CCOC(=O)[C@]12CCCC=C1N(Cc1ccc3c(c1)OCO3)C(=O)[C@H](CC(=O)NCc1cccs1)C2`: the activation is 23.3% (active).

As to `Cc1nc2sc(C(c3ccco3)N3CCC4(CC3)OCCO4)c(O)n2n1` (stereo unspecified), the activation was 5.78%.

Take `COc1cc(/C=C/C(=O)N2CCc3ccccc3C2)cc(OC)c1OC`: the activation was -4.53%.

Consider `Cc1ccc(N(C(=O)c2ccc(CN3CCOCC3)o2)C(C(=O)NCCC(C)C)c2cccs2)c(C)c1` (stereo unspecified), for which the activation is 9.68%.

Turning to `COc1ccc(CCNC(=O)CCn2c(=O)oc3ccccc32)cc1OC`, the activation was 5.54%.

Regarding `O=C(CCC(=O)OCC(F)(F)C(F)F)NCc1ccccc1`, the activation was -1.61%.

On to `Cc1cccc(-n2c(SCC(N)=O)nc3c(c2=O)C2(CCCCC2)Cc2ccccc2-3)c1`, for which the activation is -5.47%.

As for `COC(=O)c1c(NC(=O)COC(=O)[C@@H](NS(=O)(=O)c2ccccc2)C(C)C)sc2c1CCC2`, the activation was -4.52%.

As to `Cc1ccn2cc(-c3nonc3C)cc2c1`, the activation was 3.14%.

With `CCCCOc1ccc(CON(C(C)=O)C(C)=O)cc1Cl`, the activation is -9.39%.

Take `COc1cccc(CN(C)CC(=O)Nc2sc3c(c2C#N)CCC3)c1`: the activation is -0.97%.

With `Cc1cc(C)c(C)c(S(=O)(=O)N2CCN(C(=O)c3ccc4c(=O)n5c(nc4c3)CCC5)CC2)c1C`, the activation is -1.12%.

Consider `O=C(Cn1nc(CNc2ccc(Cl)cc2)[n+]2c1CCCCC2)c1ccc(Cl)cc1`, for which the activation was -0.75%.

As to `CCCn1nc(NS(=O)(=O)c2ccccc2)c2cc3cc(C)ccc3nc21`, the activation was 9.07%.

For the compound `Cc1ccc(S(=O)(=O)N(C)C)cc1NC(=O)C(C)OC(=O)c1ccc2ccccc2n1` (stereo unspecified), the activation was 21.1%.

For the compound `O=C(c1ccccc1)N1CCN(c2ccc([N+](=O)[O-])c(NCc3ccco3)c2)CC1`, the activation was 21.4% (active).

Regarding `O=[N+]([O-])c1ccc(N2CCN(S(=O)(=O)c3ccc4ccccc4c3)CC2)cc1NCc1ccco1`, the activation is 14%.

`CC1=C(C(=O)N2CCOCC2)CC(CC(=O)NCc2cccc3ccccc23)C(=O)N1CCC1=CCCCC1` (stereo unspecified): the activation is 0.96%.

In the case of `O=C(Nc1ccccc1-c1ccccc1)c1ccccc1[N+](=O)[O-]`, the activation is -0.05%.

`CC(Sc1nnc2c(n1)C1CCC2(C)C1(C)C)C(=O)Nc1ccccc1` (stereo unspecified): the activation was -0.53%.

As for `COc1ccc(NC(=O)CCCC2CCCCC2)c(OC)c1`, the activation was 21.1% (active).

In the case of `NC(=S)Nc1c(Cl)cccc1Cl`, the activation was 43.9% (active).

On to `CCN(CC(=O)NCc1cccs1)C(=O)/C=C/c1ccc(C)cc1`, for which the activation is 23.5% (active).

As to `O=C1c2ccccc2NC(c2ccccn2)N1NS(=O)(=O)c1ccccc1` (stereo unspecified), the activation is 16.5%.

Take `CC(C)n1ncc2c(C(=O)N3CCN(Cc4cccs4)CC3)cc(C3CC3)nc21`: the activation is 3.71%.

Consider `COc1cc(C(=O)N2CCN(C3CCC(C)CC3)CC2)cc(OC)c1OC` (stereo unspecified), for which the activation was -7.26%.

Take `N/C(=N\OC(=O)CCc1ccccc1)c1ccc(Cl)cc1`: the activation was 12.9%.

Consider `Cc1ccc(S(=O)(=O)N2CCN(C(=O)CSc3cc(C)ccc3C)CC2)c(C)c1`, for which the activation is 18.8% (active).

Regarding `Cc1c(Cl)cccc1NC(=O)CCC(=O)N/N=C/c1ccco1`, the activation is 4.77%.

For `CCc1cccc(NC(=O)COC(=O)c2cc(=O)c3ccccc3o2)c1`, the activation is 10.9%.

`Cc1ccc(-c2cc(C(=O)NCc3cn(C)nc3C)c3cc(Br)ccc3n2)cc1`: the activation is -8.1%.

With `O=C(COC(=O)c1ncc(Cl)c(Cl)c1Cl)NCc1ccccc1`, the activation is 16.7%.

For `CCCCCN(C(=O)CCC(=O)OCC(=O)NC1CCC(C)CC1)c1c(N)n(CCCC)c(=O)[nH]c1=O` (stereo unspecified), the activation was 9.55%.

On to `CN(C)C(=O)N1CCNCC1`, for which the activation was 4.12%.

Take `Cn1c(NC(=O)c2ccco2)c(-c2ccccc2Cl)c(=O)c2ccccc21`: the activation was 31% (active).

`COc1ccc(C(=O)CN2C(=O)NC3(CCc4ccccc43)C2=O)c(OC)c1` (stereo unspecified): the activation was 22.9% (active).

Consider `C=CCOc1ccc(/C=C/C(=O)OC(C)C(=O)Nc2ccc(NC(C)=O)cc2)cc1` (stereo unspecified), for which the activation was 0.99%.

As to `CN(c1ccc2nc3ccccc3c(=O)n2n1)C1CCCCC1`, the activation is 11.4%.

As to `CCc1nnc(NS(=O)(=O)c2ccc(NC(=O)c3cccc(OC(F)(F)C(F)F)c3)cc2)s1`, the activation is 13.1% (active).

Take `O=C1CN(C(=O)CN2C(=O)NC3(CCCCC3)C2=O)c2ccccc2N1`: the activation is 3.42%.

In the case of `O=C(CSc1nnc(-c2c[nH]c3ccccc23)n1-c1ccc(F)cc1)NCc1ccco1`, the activation is 32.8% (active).

On to `CCn1c(SC(C)C(=O)Nc2ccc(N3CCOCC3)cc2)nnc1-c1ccco1` (stereo unspecified), for which the activation was 1.69%.

Regarding `CC(OC(=O)/C=C/c1ccccc1)C(=O)Nc1ccc(C(N)=O)cc1` (stereo unspecified), the activation is 5.82%.

As to `CN1CCN(c2cc3c(cc2F)c(=O)c(C(=O)O)cn3CCF)CC1`, the activation was 8.31%.

As to `CCN1CN(Cc2ccccc2)CNC1=S`, the activation is 10.7%.

With `CCC(C)N(C(=O)CSc1ncnc2c1cnn2-c1ccccc1)C1CCS(=O)(=O)C1` (stereo unspecified), the activation is -4.86%.

Consider `COc1ccc(CCNC(=O)COC(=O)c2ccc[nH]c2=O)cc1`, for which the activation was 11.3%.

On to `Cc1ccc(C)c(NC2=NCC(=O)N2c2ccc3c(c2)OCCO3)c1`, for which the activation is -2.16%.

On to `COC(=O)c1ccc(CNC(=O)C2CCC(=O)N(Cc3ccccn3)C2)cc1` (stereo unspecified), for which the activation was 13.8% (active).

In the case of `OCCCNc1nccc(-c2cc(Nc3cccc(Cl)c3)ncn2)n1`, the activation is 4.57%.

For the compound `Cc1cc(C)cc(N)c1`, the activation is -1.71%.

Regarding `CC(Nc1nc(C(F)(F)F)nc2ccccc12)c1cccs1` (stereo unspecified), the activation was -11.8%.

For `CC(=O)NC(NC(=S)Nc1c(C)n(C)n(-c2ccccc2)c1=O)C(Cl)(Cl)Cl` (stereo unspecified), the activation is -1.16%.

On to `COCCn1nnnc1C(c1cc2ccc(OC)cc2[nH]c1=O)N1CCc2ccccc2C1` (stereo unspecified), for which the activation is -1.22%.

Take `CCN(CC(=O)NCc1cccs1)C(=O)c1ccccc1F`: the activation was 0.45%.

Take `Cc1ccc(C2=CSC3=NS(=O)(=O)CCN23)cc1C`: the activation is 5.85%.

Turning to `Cc1ccc(S(=O)(=O)N2CCN(C(=O)COC(=O)c3c(C)cc(C)cc3C)CC2)c(C)c1`, the activation is -3.37%.

For the compound `Cc1ccc(C(=O)CN2C(=O)NC3(CCc4ccccc43)C2=O)c(C)c1` (stereo unspecified), the activation was -0.51%.

Take `Cc1nc2sc(C(c3ccco3)N3CCOCC3)c(O)n2n1` (stereo unspecified): the activation was 31.4% (active).

On to `COc1cc2c(cc1OC)CN(C(C)C(=O)Nc1cccc(S(=O)(=O)N3CCOCC3)c1)CC2` (stereo unspecified), for which the activation was 1.73%.

As to `COc1ccc(OC)c(S(=O)(=O)N2CCCC(C(=O)N3CCC(C(N)=O)CC3)C2)c1` (stereo unspecified), the activation was 6.48%.

Consider `COCCNc1ncnc2c1ncn2[C@H]1CN(CCN2CCOCC2)C[C@@H](CO)O1`, for which the activation is -3.76%.

For the compound `COc1ccccc1N1CCN(Cc2ccc(OC)c3ccccc23)CC1`, the activation is -3.43%.

Consider `Cc1cc2[nH]ncc2cc1NC(=S)NC(=O)c1ccccc1`, for which the activation is 31.9% (active).

Regarding `CCOC(=O)C1=C(c2ccccc2)O/C(=C(/C(=O)OC)C(F)(F)F)S1`, the activation is -8.8%.

Regarding `COc1ccc(/C(N)=N/OC(=O)CCCc2ccccc2)cc1`, the activation was 1.71%.

Consider `CC(C(=O)NCCc1ccc(S(N)(=O)=O)cc1)N1C(=O)CC(C)(C)Sc2ccccc21` (stereo unspecified), for which the activation is -2.13%.

As to `COc1cccc(CNCCc2c[nH]c3ccccc23)c1OCc1ccccc1F`, the activation was -8.42%.

In the case of `CCOC(=O)c1sc(NC(=O)CSc2n[nH]c(CC)n2)nc1C`, the activation is -9.01%.

Regarding `O=C(CNC(=O)C12CC3CC(CC(C3)C1)C2)OCC(=O)N1CCCCC1`, the activation was -2.08%.

In the case of `CCOc1ccc(NC(=O)[C@H](C)NC(=O)C2CC(=O)N(c3ccc(OC)cc3)C2)cc1` (stereo partly specified), the activation was 17.5% (active).

As to `COC(=O)CSc1nnc(NC(=O)CCc2ccccc2)s1`, the activation was 19.8% (active).

Turning to `COc1ccccc1N1CCN(Cc2cc(OC)c3c(c2)OCO3)CC1`, the activation was -6.02%.

With `O=C1CN(C(=O)COC(=O)C2CC(=O)N(Cc3ccco3)C2)c2ccccc2N1` (stereo unspecified), the activation was 13.2%.

Regarding `Cc1cc(C)c(S(=O)(=O)NCCCN2CCOCC2)cc1Br`, the activation was -4.24%.

As to `CCn1cc(C(=O)NCCO)c(=O)c2cc(F)c(N3CCN(C)CC3)cc21`, the activation is -4.27%.

`CC(C)Oc1ccc(C(=O)Nc2cc(=O)n(C)c(=O)n2C)cc1`: the activation is 5.54%.

For the compound `Nc1nnc(C2CCCC2)s1`, the activation was -4.96%.

As for `Cc1ccc(NC(=O)c2cnc(SCC(=O)NCC3CCCO3)n(C)c2=O)cc1` (stereo unspecified), the activation is 21.4%.

As to `CCOc1cc(C(C(=O)NCC2CCCO2)N(C(=O)Cn2nnc3ccccc32)c2cccc(OC)c2)ccc1O` (stereo unspecified), the activation was 44.7% (active).

As to `COC(=O)c1scc(S(=O)(=O)C(C)(C)C)c1-n1cccc1`, the activation was -11.5%.

Turning to `COc1ccc(NC(=O)CCn2ccnc2)c(OC)c1`, the activation was -8.61%.

Consider `Cc1nc(CN2CCN(C(=O)CCc3nnc(Cc4c[nH]c5ccccc45)o3)CC2)cs1`, for which the activation is -5.85%.

In the case of `CC(=O)c1ccc(S(=O)(=O)NCCC(=O)N2CCN(c3ccccn3)CC2)cc1`, the activation was 2.49%.

In the case of `Cc1ccccc1CCNC(=O)C1CCC(=O)N(Cc2ccc(Cl)cc2)C1` (stereo unspecified), the activation was -4.94%.

Turning to `COC(=O)CSc1ncnc2c1cnn2-c1ccc(C)cc1C`, the activation is 1.46%.

As to `COc1ccc(CCNC(=O)CN2C(=O)CCSc3ccccc32)c(OC)c1`, the activation is 0.14%.
